# Results taken from PubChem BioAssay.
# Activity calls are given as the source filed them. Rule as the data show it, unless noted: active = inhibition above about 30%; inactive = the rest.
# How the values were obtained:
# [1] = target: Nuclear receptor coactivator 3 (Homo sapiens) (UniProt Q9Y6Q9); assay: NCOA3 GAL4-fusion reporter inhibition – cell-based, luminescence, quadruplicate, confirmation (AID 588792;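 active = mean inhibition over 43.08%, the solvent-only control mean plus 3 SD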;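 also: 0% = DMSO treated cells and 100% = gossypol at 36 µM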); details: HEK293 GAL4-SRC3 luciferase reporter, at 3.6 µM, stronger effect = higher value
# [2] = test system: transactivating tegument protein VP16 (Human herpesvirus 1), Gal4-VP16 luciferase reporter; assay: repression of VP16-driven luciferase reporter – cell-based, luminescence, high throughput, counter-screen for SRC3 inhibitor project (AID 588794); details: mammalian cells, at 3.6 µM, stronger effect = higher value
# Chain of Nuclear receptor coactivator 3 (Homo sapiens) (Q9Y6Q9 whole entry, looked up, the tested form may be a part): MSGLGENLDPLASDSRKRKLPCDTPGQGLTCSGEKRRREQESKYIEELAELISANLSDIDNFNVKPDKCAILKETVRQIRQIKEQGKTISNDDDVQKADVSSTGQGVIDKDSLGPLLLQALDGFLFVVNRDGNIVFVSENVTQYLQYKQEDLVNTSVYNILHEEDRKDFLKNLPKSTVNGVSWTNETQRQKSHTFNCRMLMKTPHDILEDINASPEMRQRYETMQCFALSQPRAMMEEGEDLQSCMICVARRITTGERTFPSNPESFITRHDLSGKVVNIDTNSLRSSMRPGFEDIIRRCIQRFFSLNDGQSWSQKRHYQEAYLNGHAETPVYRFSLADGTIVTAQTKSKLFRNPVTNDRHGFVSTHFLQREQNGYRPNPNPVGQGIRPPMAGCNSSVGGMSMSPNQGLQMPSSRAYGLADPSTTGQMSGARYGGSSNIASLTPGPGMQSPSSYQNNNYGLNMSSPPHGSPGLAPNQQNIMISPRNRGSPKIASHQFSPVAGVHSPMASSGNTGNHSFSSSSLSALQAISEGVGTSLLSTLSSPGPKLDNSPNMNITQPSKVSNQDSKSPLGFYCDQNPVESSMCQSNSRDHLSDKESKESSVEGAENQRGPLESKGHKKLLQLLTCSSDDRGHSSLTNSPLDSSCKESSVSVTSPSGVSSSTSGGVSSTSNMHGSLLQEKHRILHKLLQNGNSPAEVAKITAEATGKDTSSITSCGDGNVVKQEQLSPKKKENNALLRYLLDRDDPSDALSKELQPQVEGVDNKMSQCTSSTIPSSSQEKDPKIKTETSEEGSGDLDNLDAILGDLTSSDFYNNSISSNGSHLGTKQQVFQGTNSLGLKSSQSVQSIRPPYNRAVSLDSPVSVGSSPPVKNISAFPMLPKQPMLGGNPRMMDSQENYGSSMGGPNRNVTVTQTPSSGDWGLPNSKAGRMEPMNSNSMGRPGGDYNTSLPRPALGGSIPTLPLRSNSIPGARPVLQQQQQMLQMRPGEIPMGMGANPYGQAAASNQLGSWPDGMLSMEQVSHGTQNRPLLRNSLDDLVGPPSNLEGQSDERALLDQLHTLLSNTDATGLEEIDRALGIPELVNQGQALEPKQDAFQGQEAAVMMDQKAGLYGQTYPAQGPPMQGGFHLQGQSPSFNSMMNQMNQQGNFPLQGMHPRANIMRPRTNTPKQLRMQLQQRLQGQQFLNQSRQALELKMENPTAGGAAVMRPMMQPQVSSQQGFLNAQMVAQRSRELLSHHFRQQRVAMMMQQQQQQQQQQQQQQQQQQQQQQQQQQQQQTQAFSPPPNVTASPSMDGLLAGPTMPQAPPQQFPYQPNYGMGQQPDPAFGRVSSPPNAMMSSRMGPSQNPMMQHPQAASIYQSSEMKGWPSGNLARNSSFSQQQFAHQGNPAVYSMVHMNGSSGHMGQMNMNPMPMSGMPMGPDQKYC
Structure (SMILES),inhibition [1],inhibition [2]
OC[C@H]1O[C@@H](Oc2ccc(O)cc2)[C@H](O)[C@@H](O)[C@@H]1O,7.6% (inactive),-4.32% (inactive)
Cc1cccc(C2(c3cccc(C)c3)CC2C(=O)Nc2ccc([N+](=O)[O-])cc2O)c1 (stereo unspecified),7.2% (inactive),8.99% (inactive)
S=C(N/N=C/c1ccc2ncccc2c1)Nc1cccnc1,-1.24% (inactive),-17.5% (inactive)
CCCCC(=O)NC(c1ccco1)c1cc(Cl)c2cccnc2c1O (stereo unspecified),16.4% (inactive),10.6% (inactive)
COc1cccc(C(=O)/C=C/c2ccc(OCC#N)c(OC)c2)c1,22.2% (inactive),23.2% (inactive)
O=c1[nH]oc2cc(Cl)ccc12,3.14% (inactive),-1.43% (inactive)
Oc1cccc2ccc(Nc3ccccn3)nc12,3.4% (inactive),-8.03% (inactive)
COc1ccc(CCN2C(=O)c3cccc4c(C(=O)N5CCCCC5)ccc(c34)C2=O)cc1OC,-2.54% (inactive),3.93% (inactive)
CCOc1ccc(-c2cc(C)n3nc(C(N)=O)cc3n2)cc1,32.9% (inactive),23.3% (inactive)
Cc1ccc(F)cc1NC(=O)C1CCN(c2cnccn2)CC1,-9.49% (inactive),-3.26% (inactive)
CC(Oc1ccc(Cl)cc1)C(=O)NCCN1C(=O)S/C(=C\c2cccnc2)C1=O (stereo unspecified),4.29% (inactive),-2.64% (inactive)
CCc1ccc2nc3nc(C)cc(C)c3c(N)c2c1,20.2% (inactive),32.7% (active)
CCCOc1cccc(C(=O)Nc2cc(NC(=O)c3ccco3)ccc2OC)c1,10.8% (inactive),2.92% (inactive)
Cc1nc2c(-c3ccc(F)cc3)cnn2c(N)c1-c1ccc(F)cc1,12% (inactive),9.51% (inactive)
CCC1C(=O)NCCN1C(=O)c1ccc2nc(Cc3ccc(OC)cc3)oc2c1 (stereo unspecified),-2.02% (inactive),-0.9% (inactive)
CCCc1[nH]nc2c1C(c1ccc(Br)s1)C(C#N)=C(N)O2 (stereo unspecified),8.21% (inactive),25.7% (inactive)
Cc1ccc(C(=O)N/N=C/c2ccc(-c3cccc(C(F)(F)F)c3)o2)cn1,6.91% (inactive),4.45% (inactive)
COc1ccccc1N1CCN(C(=O)C2CCCN(S(=O)(=O)c3ccc4c(c3)CCCN4C(C)=O)C2)CC1 (stereo unspecified),-12.2% (inactive),8.25% (inactive)
Cc1cc(C(=O)Nc2ccncc2)c(C)o1,8.35% (inactive),-9.44% (inactive)
CCn1c(Cc2ccccc2)nnc1SCC(=O)Nc1ccc(N2CCOCC2)c(Cl)c1,-0.44% (inactive),-2.29% (inactive)
FC(F)(F)c1cccc(-c2nc3nc(Cl)c(Cl)nc3[nH]2)c1,-12% (inactive),31.5% (active)
CSCc1cc(N(C)c2ccccc2)nc(-c2ccccn2)n1,-19.7% (inactive),-1.49% (inactive)
COc1ccccc1NC(=O)Nc1nnc(Cc2ccccc2F)s1,5.82% (inactive),20.4% (inactive)
c1ccc(CN2CCN(c3ncnc4c3[nH]c3ccccc34)CC2)cc1,8.1% (inactive),29.9% (active)
Cc1noc(C)c1CN1C(=O)NC2(CCCCCCC2)C1=O,0.62% (inactive),-10.4% (inactive)

Structure (SMILES),inhibition [1],inhibition [2]
CC(C(=O)N1c2ccccc2Sc2ccccc21)n1nnc(-c2cccs2)n1 (stereo unspecified),2.33% (inactive),6.84% (inactive)
CCOC(=O)c1c(-c2ccccc2)nnn1-c1nc(OCC)nc(N2CCCCC2)n1,-15.5% (inactive),0.51% (inactive)
COc1ccccc1C(=O)OCC(=O)c1ccc(CNC(C)=O)s1,10.4% (inactive),-0.94% (inactive)
O=C(Nc1ccc(Oc2cccnc2)nc1)c1ccc(C(F)(F)F)cc1,17.2% (inactive),37.1% (active)
COC(=O)c1ccccc1NC1=C/C(=N\S(=O)(=O)c2cccs2)c2ccccc2C1=O,2.2% (inactive),6.65% (inactive)
C=CCc1cccc(/C=N/NC(=O)CCC(=O)Nc2ccc(F)cc2)c1O,26.2% (inactive),21.1% (inactive)
CCCC(C(=O)NC(C)(C)C)N(C(=O)c1snc(C(N)=O)c1N)c1ccc2c(c1)OCCO2 (stereo unspecified),15.9% (inactive),2.4% (inactive)
CCN(CC(=O)Nc1ccc(OC)cc1)C(=O)CSCC(=O)Nc1cc(C)on1,5.34% (inactive),5.42% (inactive)
COc1ccc2nc(C)cc(Nc3ccc(N4CCN(C)CC4)cc3)c2c1,71.8% (active),35.3% (active)
C/C(=N\NC(=O)c1c(C)nc2ccccn12)c1ccc(O)cc1O,52.7% (active),55.2% (active)
O=C(NN=Cc1cccc(O)c1O)c1ccccc1,23.7% (inactive),21.5% (inactive)
CCC(=O)NC(c1cccs1)c1ccc2cccnc2c1O (stereo unspecified),33.1% (inactive),25.9% (inactive)
Oc1c(CN2CCCCC2)cc(COCc2ccccc2)c2cccnc12,75.2% (active),66.7% (active)
CC(=O)c1ccc(N2CCN(C(=O)c3nn(Cc4ccccc4)c(=O)c4ccccc34)CC2)cc1,13.9% (inactive),-1.19% (inactive)
CCc1ccc(OCC(=O)NC(NC(=S)Nc2ccc(Cl)cc2)C(Cl)(Cl)Cl)cc1 (stereo unspecified),-0.7% (inactive),0.6% (inactive)
Cc1nc2ccccn2c1-c1ccnn1S(=O)(=O)c1ccc(F)cc1,3.74% (inactive),12.3% (inactive)
CCOc1ccc(N(CC)C(=O)Cc2c(C(=O)O)n(C)c3ccccc23)cc1,-8.28% (inactive),7.58% (inactive)
COc1cc(C(=O)Nc2nc(-c3cccs3)cs2)cc(OC)c1OC,-9.35% (inactive),-21.8% (inactive)
COc1ccc2nc(C(F)(F)Cl)c(C#N)c(N)c2c1,24% (inactive),-0.89% (inactive)
O=C(CCc1ccncc1)NC1CCCc2c1cnn2-c1ccc(F)cc1F (stereo unspecified),0.71% (inactive),18.6% (inactive)
O=C(N/N=C/c1cc(Br)c(Br)s1)c1ccncc1,31.1% (inactive),18.5% (inactive)
NC(=S)NNc1ccc(Cl)c(Cl)c1,12.7% (inactive),-0.23% (inactive)
CCN(CC)S(=O)(=O)c1cccc(NC(=O)C2SC(=Nc3ccc(C)cc3C)C(C(=O)NC(C)COC)=C2N)c1 (stereo unspecified),6.35% (inactive),5.31% (inactive)
CCOc1ccc(/C=N/OCC(=O)NCc2ccc3c(c2)OCO3)cc1OC,-12.6% (inactive),-5.41% (inactive)
O=C(Nc1ccccc1C(=O)Nc1nnc(C(F)(F)F)s1)c1ccccc1Cl,12.3% (inactive),11% (inactive)

Structure (SMILES),inhibition [1],inhibition [2]
O=C(N/N=C/c1cc(Cl)ccc1O)c1ccncc1,16.7% (inactive),35.7% (active)
Brc1ccc(N=Nc2ccc3ccccc3n2)cc1,51.2% (active),33.7% (active)
CN1C/C(=C/c2cccnc2)C(=O)/C(=C/c2cccnc2)C1,23.5% (inactive),54.1% (active)
Cc1ccc2c(c1)c(C)cc[n+]2Cc1ccccc1,10.7% (inactive),4.92% (inactive)
CC(C)c1ccc(NC(=O)C2CCCN(S(=O)(=O)c3cccnc3)C2)cc1 (stereo unspecified),-12.3% (inactive),4.41% (inactive)
CCOc1ccc(CNC(=O)C2Cc3cc(S(=O)(=O)N4CCCC4)ccc3N2C(C)=O)cc1 (stereo unspecified),4.56% (inactive),8.25% (inactive)
O=C(c1ccccc1)N1CCN(Cc2c[nH]c3ccccc23)CC1,8.59% (inactive),-3.11% (inactive)
COC(=O)c1ccc2c(c1)C(C)(C)C(/C=C/c1ccccc1O)=[N+]2C,58.6% (active),43.5% (active)
Cc1ccc(-n2c(-c3ccccc3)c[n+]3c2CCC3)cc1,14.4% (inactive),30.6% (active)
COc1cc(C(F)(F)F)c(C(=O)N(C)Cc2cc(Cl)cc(Cl)c2)cn1,-10.3% (inactive),-2.09% (inactive)
COC(=O)c1cc(S(=O)(=O)NCCc2ccc(Cl)cc2)c[nH]1,29.2% (inactive),18.4% (inactive)
CC1=C(NCCc2ccccc2)CCC1=O,0.47% (inactive),-7.31% (inactive)
Cc1ccc(Cl)cc1N1CCN(C(c2ccc(C#N)cc2)c2nnnn2C2CCCC2)CC1 (stereo unspecified),1.29% (inactive),22.5% (inactive)
Cn1c(N)c(C(=O)COC(=O)C2CC(=O)N(Cc3ccccc3)C2)c(=O)n(C)c1=O (stereo unspecified),-0.18% (inactive),-2.93% (inactive)
COc1cccc(/C=N/Nc2nc3ccccc3n3cnnc23)c1O,13.4% (inactive),1.79% (inactive)
Cc1cccc(C)c1-n1c(C)cc(/C=N\NC(=O)CC(=O)NC2CCCCC2)c1C,-17.4% (inactive),-15.1% (inactive)
Cc1cccc(N2C(=O)c3cccnc3C2=O)c1,3.71% (inactive),-4.38% (inactive)
O=C(NCCc1ccccn1)C(F)(F)C(F)(F)C(F)(F)C(F)(F)C(F)(F)C(F)(F)C(F)(F)C(F)F,9.78% (inactive),-4.16% (inactive)
O=[N+]([O-])c1ccccc1NC1CCN(Cc2ccccc2)CC1,-4.81% (inactive),0.87% (inactive)
Cc1cccc(C)c1OCC(=O)N(Cc1cccs1)C1CCS(=O)(=O)C1 (stereo unspecified),8.07% (inactive),1.1% (inactive)
CCN1C/C(=C\c2cccc([N+](=O)[O-])c2)C(=O)/C(=C/c2cccc([N+](=O)[O-])c2)C1,-110% (inactive),80.6% (active)
Cc1ccc(C(=O)NC2c3ccccc3-c3ccccc32)cc1,11.3% (inactive),12.1% (inactive)
COc1ccc(NC(=O)c2cc(C3CC3)nc3c2cnn3C(C)C)cc1OC,-12.8% (inactive),-3.62% (inactive)
